{"source": "paper PMC10726135", "about": "“HNF4α isoforms regulate the circadian balance between carbohydrate and lipid metabolism in the liver”", "note": "Whole data set: some 18,000 sequences, median “log2 normalized intensity” near 0.39, cut for the highest 2% near 6.6. For the sample, the highest values were picked, then their nearest neighbours and some sequences at random."}
{"target": "T1, HNF4alpha2 (COS-7 nuclear extract) (Homo sapiens, UniProt P41235 1-474)", "T1 sequence": "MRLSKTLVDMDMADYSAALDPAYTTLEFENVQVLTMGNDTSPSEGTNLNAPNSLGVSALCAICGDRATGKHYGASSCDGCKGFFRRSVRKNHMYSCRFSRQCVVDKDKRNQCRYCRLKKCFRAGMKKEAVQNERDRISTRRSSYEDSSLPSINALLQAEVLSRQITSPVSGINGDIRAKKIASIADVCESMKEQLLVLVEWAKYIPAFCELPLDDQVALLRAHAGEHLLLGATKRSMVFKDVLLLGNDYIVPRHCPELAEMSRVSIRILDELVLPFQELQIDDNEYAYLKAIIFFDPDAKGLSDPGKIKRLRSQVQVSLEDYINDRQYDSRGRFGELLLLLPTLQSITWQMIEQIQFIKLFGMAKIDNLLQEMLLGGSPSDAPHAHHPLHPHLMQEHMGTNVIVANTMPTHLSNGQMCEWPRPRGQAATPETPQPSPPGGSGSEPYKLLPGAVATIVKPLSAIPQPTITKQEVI", "experiment": "protein-binding microarray; COS-7 nuclear extract on double-stranded Agilent 4x180k PBM; binding buffer, salt, pH and temperature not given in the material; high values mean tight binding", "conditions": "chain copies: 2; label: 3' end of strand 1 on the slide; dsDNA, one strand shown", "outline": "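Binding signal was defined as the normalized, background-corrected gProcessedSignal reported by Agilent software. It came from nuclear extracts of COS-7 cells transiently transfected with a human HNF4α isoform expression vector, applied to a custom Agilent SurePrint G3 4x180k array. That array held ~44,000 test sequences in quadruplicate as double-stranded ~60-nt oligonucleotides, and bound HNF4α was imaged at 2-µm resolution on an Agilent G2565CA scanner.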", "units": {"binding signal": "log2 normalized intensity"}}
{"sequence": "GAGCGCTTTGAGGCCTATGGCGAAAAAGGAGCCTAGGGAGATTAGAGTATCGGTCGA", "binding signal": -0.829}
{"sequence": "GAGGCTGCTCTCTGTCCCTGCACCCTACCCGCCTAGGGAGATTAGAGTATCGGTCGA", "binding signal": 1.6}
{"sequence": "TAAGTTTAAGTCCAGAAAAGACCAAAAAGGGCCTAGGGAGATTAGAGTATCGGTCGA", "binding signal": 0.39}
{"sequence": "CTTTGGTATGGACTGATATTCAAACAGGTCGCCTAGGGAGATTAGAGTATCGGTCGA", "binding signal": 1.31}
{"sequence": "ATCTACCCTTGACAATTCCTATTCATTCCCGCCTAGGGAGATTAGAGTATCGGTCGA", "binding signal": -0.0843}
{"sequence": "AACGGTTCAAAGGACAGACTTTGGACCTGGGCCTAGGGAGATTAGAGTATCGGTCGA", "binding signal": 7.15}
{"sequence": "CAACTAGGGCAAAGGTTAGCTTGGACAGAGGCCTAGGGAGATTAGAGTATCGGTCGA", "binding signal": 2.72}
{"sequence": "ACTTTGACCTTGGCACTGAAGAATGTCTAAGCCTAGGGAGATTAGAGTATCGGTCGA", "binding signal": 1.8}
{"sequence": "GACAGGATATTTTGAGGGCTCAAAGGTTACGCCTAGGGAGATTAGAGTATCGGTCGA", "binding signal": 5.37}
{"sequence": "CTTATCTTTGACCTTACCAGCCCACTCTTAGCCTAGGGAGATTAGAGTATCGGTCGA", "binding signal": 1.9}
{"sequence": "ATGGACTTTGAAGGAGATTCCTGTGTCAGCGCCTAGGGAGATTAGAGTATCGGTCGA", "binding signal": 0.984}
{"sequence": "CTAATGGAGAGGATGGGGACAAAGGTCAAGGCCTAGGGAGATTAGAGTATCGGTCGA", "binding signal": 7.24}
{"sequence": "AAGTGTGGTCAAGGGTCAGTTTCTGAGAGTGCCTAGGGAGATTAGAGTATCGGTCGA", "binding signal": 3.65}
{"sequence": "AGCTGTGTGCTCCTGTAGAATGACCCCCTGGCCTAGGGAGATTAGAGTATCGGTCGA", "binding signal": 5.17}
{"sequence": "AAGCATTTGGAGATTGCCACCTTGGTGAGAGCCTAGGGAGATTAGAGTATCGGTCGA", "binding signal": 0.715}
{"sequence": "GCTTCTCTTGGACCTCAATGTGCTCATCCAGCCTAGGGAGATTAGAGTATCGGTCGA", "binding signal": 0.722}
{"sequence": "CAGTTTGAAATTAGGCAATATGAGTAGAGCGCCTAGGGAGATTAGAGTATCGGTCGA", "binding signal": -0.693}
{"sequence": "CTTTGCCCTCCCTAAATCCAGAGGTATTTGGCCTAGGGAGATTAGAGTATCGGTCGA", "binding signal": 1.88}
{"sequence": "GGAACCCCACCCCCACGCCCCCCAGCGGAAGCCTAGGGAGATTAGAGTATCGGTCGA", "binding signal": 7.16}
{"sequence": "CACTTCTGAAAAAAATATTGAACAAAGATTGCCTAGGGAGATTAGAGTATCGGTCGA", "binding signal": -0.491}
{"sequence": "TATCTTTGGAGAATGCCTTTTGTGTAGGAGGCCTAGGGAGATTAGAGTATCGGTCGA", "binding signal": 1.64}
{"sequence": "GAGAGAGAGAGAGGTGGGCAAAGGTCTCAAGCCTAGGGAGATTAGAGTATCGGTCGA", "binding signal": 2.55}
{"sequence": "TTTATCCTTTTTTGAAGGTTAAAGTCCATTGCCTAGGGAGATTAGAGTATCGGTCGA", "binding signal": 7}
{"sequence": "ACCAACCTGTCCAAAGGTCATCTGTCACTCGCCTAGGGAGATTAGAGTATCGGTCGA", "binding signal": 5.7}
{"sequence": "AATACGACCTTTGGACAGGGTGACGTCATTGCCTAGGGAGATTAGAGTATCGGTCGA", "binding signal": 6.27}
{"sequence": "CTCTTTGGTGCAAAGGTCAGGACAAGGCTCGCCTAGGGAGATTAGAGTATCGGTCGA", "binding signal": 4.3}
{"sequence": "ATATCCCTGAGAGGCCAGTTTGACCTTTGCGCCTAGGGAGATTAGAGTATCGGTCGA", "binding signal": 8.38}
{"sequence": "CAGTGGGCCCAGAGCACAACCTTTGGCCGTGCCTAGGGAGATTAGAGTATCGGTCGA", "binding signal": 4.45}
{"sequence": "ACAAGCAACCCTCCTCCCTTTGGCCATGAAGCCTAGGGAGATTAGAGTATCGGTCGA", "binding signal": 1.54}
{"sequence": "ATTTGAGGGTGACACTGCTCTCTCCAGGGGGCCTAGGGAGATTAGAGTATCGGTCGA", "binding signal": -0.738}
{"sequence": "TCAAATATTTGGATAATGTGCCCTTTGTACGCCTAGGGAGATTAGAGTATCGGTCGA", "binding signal": 6.6}
{"sequence": "CTAAGCAGGCACATTCCAGGACCTTTGCTCGCCTAGGGAGATTAGAGTATCGGTCGA", "binding signal": 4.08}
{"sequence": "CTTCTGCCCCCGCAGACCCAGTCTTAGGGAGCCTAGGGAGATTAGAGTATCGGTCGA", "binding signal": 4.14}
{"sequence": "CTGAACTTTAAACTGGTGTGTCTTGCCTTTGCCTAGGGAGATTAGAGTATCGGTCGA", "binding signal": 2.06}
{"sequence": "ACTGATCTCTGGCTTGATCCCTGAACTTTGGCCTAGGGAGATTAGAGTATCGGTCGA", "binding signal": 3.32}
{"sequence": "AGAGGACAGAAGAAGGAAAAGGCCTGACCTGCCTAGGGAGATTAGAGTATCGGTCGA", "binding signal": -0.388}
{"sequence": "TTCCAGGGATGTTTGGCAGCTGAGGATTGTGCCTAGGGAGATTAGAGTATCGGTCGA", "binding signal": 1.61}
{"sequence": "GCCACGGTCAGCAATGTGGACTTTGTCCTGGCCTAGGGAGATTAGAGTATCGGTCGA", "binding signal": 9.67}
{"sequence": "GTCCTTGATAAGCAAGATGACTTTGGTCTAGCCTAGGGAGATTAGAGTATCGGTCGA", "binding signal": 1.78}
{"sequence": "AGATCAGATGGGGTGAACTTTGGACCACATGCCTAGGGAGATTAGAGTATCGGTCGA", "binding signal": 7.41}
{"sequence": "TACTCATGTGGTCCTAAGACTAACCTTTGAGCCTAGGGAGATTAGAGTATCGGTCGA", "binding signal": 6.33}
{"sequence": "AGTGGAGAAATAACATTAATGGAAATGCCTGCCTAGGGAGATTAGAGTATCGGTCGA", "binding signal": -0.84}
{"sequence": "GGGCGAGAGAGTTCTATGGGATGACCTTTGGCCTAGGGAGATTAGAGTATCGGTCGA", "binding signal": 6.25}
{"sequence": "TAAGATTCTGGTCAAAGGTCAATGAAGCTCGCCTAGGGAGATTAGAGTATCGGTCGA", "binding signal": 5.93}
{"sequence": "AACACTATCTTCTTTCAGTGTTGACCTTTGGCCTAGGGAGATTAGAGTATCGGTCGA", "binding signal": 6.87}
